From the supplement of paper PMC10849652
The full data set covers some 8,800 targets. This sample favours those with a hit. About 0.5% of all pairs of compound and target were hits.

What was measured:
Experiment in all cases: log2 fold change, soluble protein after heating vs DMSO (PISA); higher = thermal stabilisation; K562 lysate, 10 uM; active = over 0.2 and 3.5 SD of the protein, either way, in both replicates (recomputed)
nilotinib = compound: Cc1cn(-c2cc(NC(=O)c3ccc(C)c(Nc4nccc(-c5cccnc5)n4)c3)cc(C(F)(F)F)c2)cn1 [nilotinib]
Outline: (§1)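 Thermal stability, expressed as log-two fold change relative to solvent controls, is given from duplicates. Crude K562 extract in PBS pH 7.4 with 1 mM MgCl2, at 1 mg/mL protein, was treated with 10 μM compound for 30 min and heated in aliquots for 3 min across 48°C-58°C. After pooling, adjustment to 0.5% NP-40 at 4°C and centrifugation at 21,000xg for 90 min, supernatant protein was measured by TMTpro 16plex LC-MS/MS with channel sums equalised.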

[1] = compound: Cc1nc(Nc2n[nH]c3c2CN(C(=O)N[C@H](CN(C)C)c2ccccc2)C3(C)C)c2sccc2n1
Outline: as §1

dasatinib = compound: Cc1nc(Nc2ncc(C(=O)Nc3c(C)cccc3Cl)s2)cc(N2CCN(CCO)CC2)n1 [dasatinib]
Outline: as §1

[2] = compound: Cc1ncc(-c2ccnc(Nc3ccc(S(C)(=O)=O)cc3)n2)n1C(C)C
Outline: as §1

[3] = compound: Cn1cc(-c2ccc3c(c2)CCN3C(=O)Cc2cccc(C(F)(F)F)c2)c2c(N)ncnc21
Outline: as §1

quisinostat = compound: Cn1cc(CNCC2CCN(c3ncc(C(=O)NO)cn3)CC2)c2ccccc21 [quisinostat]
Outline: as §1

tipifarnib = compound: Cn1cncc1[C@@](N)(c1ccc(Cl)cc1)c1ccc2c(c1)c(-c1cccc(Cl)c1)cc(=O)n2C [tipifarnib]
Outline: as §1

[4] = compound: NC(=O)Nc1cc(-c2cccc(F)c2)sc1C(=O)N[C@H]1CCCNC1
Outline: as §1

[5] = compound: NC(=O)c1cnc(N[C@@H]2CCCC[C@@H]2N)nc1Nc1cccc(-n2nccn2)c1
Outline: as §1

[6] = compound: NC1(c2ccc(-c3nc4ccn5c(=O)[nH]nc5c4cc3-c3ccccc3)cc2)CCC1
Outline: as §1

Measured: log2 fold change

EEFSEC (UniProt P57772)
inactive: nilotinib 0.004 | [1] 0.01 | dasatinib -0.067 | [2] -0.03 | [3] 0.007 | quisinostat -0.043 | tipifarnib -0.003 | [4] 0.052 | [5] 0 | [6] -0.019

FTSJ1 (UniProt Q9UET6)
inactive: nilotinib -0.013 | [1] -0.039 | dasatinib -0.016 | [2] -0.007 | [3] -0.007 | quisinostat -0.032 | tipifarnib -0.054 | [4] 0.035 | [5] -0.001 | [6] 0.029

GIGYF2 (UniProt Q6Y7W6)
inactive: nilotinib 0.004 | [1] -0.03 | dasatinib 0.006 | [2] 0.007 | [3] 0.024 | quisinostat -0.011 | tipifarnib -0.09 | [4] 0.026 | [5] 0.007 | [6] -0.04

FTSJ3 (UniProt Q8IY81)
inactive: nilotinib 0.001 | [1] -0.025 | dasatinib 0.021 | [2] 0.016 | [3] -0.001 | quisinostat 0.066 | tipifarnib -0.046 | [4] 0.047 | [5] 0.033 | [6] -0.015

FASTKD2 (UniProt Q9NYY8)
inactive: nilotinib -0.019 | [1] -0.006 | dasatinib -0.006 | [2] 0.016 | [3] -0.026 | quisinostat -0.027 | tipifarnib -0.02 | [4] 0.049 | [5] 0.027 | [6] 0.015

GCN1 (UniProt Q92616)
inactive: nilotinib 0.015 | [1] -0.017 | dasatinib -0.071 | [2] 0.001 | [3] 0.066 | quisinostat -0.072 | tipifarnib -0.01 | [4] 0.047 | [5] 0.001 | [6] -0.037

GBF1 (UniProt Q92538)
inactive: nilotinib -0.021 | [1] 0.02 | dasatinib -0.088 | [2] 0.027 | [3] 0.021 | quisinostat -0.04 | tipifarnib -0.003 | [4] 0.054 | [5] 0.018 | [6] -0.034

FNBP1L (UniProt Q5T0N5)
UniProt Q5T0N5, sequence (Q5T0N5 whole entry, looked up): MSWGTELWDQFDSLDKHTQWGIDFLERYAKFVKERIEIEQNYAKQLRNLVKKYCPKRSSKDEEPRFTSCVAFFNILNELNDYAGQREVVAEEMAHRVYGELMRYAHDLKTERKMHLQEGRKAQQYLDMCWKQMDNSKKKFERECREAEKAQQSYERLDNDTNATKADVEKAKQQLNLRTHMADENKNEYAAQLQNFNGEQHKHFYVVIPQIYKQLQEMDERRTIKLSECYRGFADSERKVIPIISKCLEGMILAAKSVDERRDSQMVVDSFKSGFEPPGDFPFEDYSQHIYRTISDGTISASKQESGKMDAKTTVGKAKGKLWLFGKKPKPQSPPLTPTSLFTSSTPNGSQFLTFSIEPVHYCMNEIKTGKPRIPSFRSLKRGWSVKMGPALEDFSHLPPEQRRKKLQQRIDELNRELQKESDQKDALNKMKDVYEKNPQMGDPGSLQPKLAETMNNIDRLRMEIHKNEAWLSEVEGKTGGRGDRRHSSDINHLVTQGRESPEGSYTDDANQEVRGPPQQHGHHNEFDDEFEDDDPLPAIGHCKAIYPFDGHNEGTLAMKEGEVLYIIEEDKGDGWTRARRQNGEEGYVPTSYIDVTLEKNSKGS
inactive: nilotinib -0.076 | [1] 0.03 | dasatinib -0.131 | [2] 0.007 | [3] -0.051 | quisinostat -0.068 | tipifarnib -0.016 | [4] 0.018 | [5] -0.004 | [6] 0.025

FDX2 (UniProt Q6P4F2)
UniProt Q6P4F2, sequence (Q6P4F2 whole entry, looked up): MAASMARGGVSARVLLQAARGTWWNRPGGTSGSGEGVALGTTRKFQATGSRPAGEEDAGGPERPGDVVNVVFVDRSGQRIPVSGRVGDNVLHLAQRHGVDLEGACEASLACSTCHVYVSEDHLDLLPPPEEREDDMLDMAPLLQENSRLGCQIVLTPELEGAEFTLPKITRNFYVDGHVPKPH
inactive: nilotinib 0.135 | [1] -0.025 | dasatinib 0.058 | [2] -0.067 | [3] -0.006 | quisinostat -0.068 | tipifarnib 0.096 | [4] 0.05 | [5] -0.068 | [6] 0.052

GAMT (UniProt Q14353)
inactive: nilotinib -0.017 | [1] 0.022 | dasatinib 0.03 | [2] 0.129 | [3] -0.025 | quisinostat -0.043 | tipifarnib -0.137 | [4] 0.024 | [5] -0.016 | [6] -0.002

EXTL2 (UniProt Q9UBQ6)
inactive: nilotinib 0.07 | [1] -0.085 | dasatinib 0.127 | [2] 0.081 | [3] 0.13 | quisinostat -0.146 | tipifarnib 0.017 | [4] 0.035 | [5] -0.068 | [6] 0.003

DSN1 (UniProt Q9H410)
UniProt Q9H410, sequence (Q9H410 whole entry, looked up): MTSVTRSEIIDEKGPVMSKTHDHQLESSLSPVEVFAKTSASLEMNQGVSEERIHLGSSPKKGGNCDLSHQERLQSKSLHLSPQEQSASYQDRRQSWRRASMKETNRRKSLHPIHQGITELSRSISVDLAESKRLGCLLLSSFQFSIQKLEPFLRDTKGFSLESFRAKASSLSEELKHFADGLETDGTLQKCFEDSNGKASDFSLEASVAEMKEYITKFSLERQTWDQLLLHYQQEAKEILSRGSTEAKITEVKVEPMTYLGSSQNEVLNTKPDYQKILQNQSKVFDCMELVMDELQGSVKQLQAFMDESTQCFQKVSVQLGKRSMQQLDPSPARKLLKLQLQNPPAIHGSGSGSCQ
inactive: nilotinib -0.006 | [1] 0.023 | dasatinib -0.022 | [2] 0.001 | [3] 0.011 | quisinostat -0.015 | tipifarnib -0.015 | [4] 0.05 | [5] 0.014 | [6] 0.031

ELAVL4 (UniProt P26378)
inactive: nilotinib -0.07 | [1] -0.062 | dasatinib 0.006 | [2] 0.092 | [3] 0.039 | quisinostat -0.07 | tipifarnib -0.06 | [4] 0.07 | [5] 0.01 | [6] 0.024

FCHO1 (UniProt O14526)
inactive: nilotinib 0.007 | [1] -0.02 | dasatinib -0.022 | [2] 0.035 | [3] 0.02 | quisinostat 0.013 | tipifarnib -0.025 | [4] 0.063 | [5] 0.006 | [6] 0.007

FTL (UniProt P02792)
inactive: nilotinib -0.039 | [1] 0.035 | dasatinib -0.03 | [2] -0.038 | [3] -0.012 | quisinostat 0.043 | tipifarnib 0.017 | [4] 0.091 | [5] 0.009 | [6] 0.06

ERI1 (UniProt Q8IV48)
UniProt Q8IV48, sequence (Q8IV48 whole entry, looked up): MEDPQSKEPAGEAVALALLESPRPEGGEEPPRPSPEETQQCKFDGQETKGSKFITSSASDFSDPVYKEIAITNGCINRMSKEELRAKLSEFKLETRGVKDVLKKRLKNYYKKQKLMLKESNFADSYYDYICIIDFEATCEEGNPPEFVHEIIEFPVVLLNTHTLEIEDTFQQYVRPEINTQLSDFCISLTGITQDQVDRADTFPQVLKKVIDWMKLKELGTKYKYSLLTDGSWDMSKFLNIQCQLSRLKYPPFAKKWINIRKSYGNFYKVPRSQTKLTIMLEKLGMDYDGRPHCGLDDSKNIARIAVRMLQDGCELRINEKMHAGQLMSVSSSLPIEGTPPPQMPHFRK
inactive: nilotinib 0.004 | [1] -0.008 | dasatinib -0.012 | [2] 0.035 | [3] 0.041 | quisinostat -0.019 | tipifarnib 0.043 | [4] 0.08 | [5] -0.019 | [6] 0.058

ECI2 (UniProt O75521)
inactive: nilotinib 0.085 | [1] -0.013 | dasatinib 0.029 | [2] 0.017 | [3] -0.01 | quisinostat 0.023 | tipifarnib -0.071 | [4] -0.027 | [5] -0.019 | [6] -0.022

FYCO1 isoform 4 (UniProt Q9BQS8)
inactive: nilotinib -0.02 | [1] -0.022 | dasatinib 0.011 | [2] 0.016 | [3] 0.031 | quisinostat -0.014 | tipifarnib -0.012 | [4] 0.019 | [5] 0.015 | [6] -0.008

FYB1 isoform 3 (UniProt O15117)
inactive: nilotinib 0.042 | [1] 0.004 | dasatinib -0.017 | [2] -0.025 | [3] 0.001 | quisinostat -0.068 | tipifarnib -0.012 | [4] 0.034 | [5] 0.005 | [6] 0.021

GDPD1 (UniProt Q8N9F7)
inactive: nilotinib -0.047 | [1] 0.011 | dasatinib 0.026 | [2] 0.011 | [3] -0.05 | quisinostat -0.056 | tipifarnib 0.024 | [4] -0.02 | [5] 0.053 | [6] -0.017

FAM98A (UniProt Q8NCA5)
inactive: nilotinib -0.045 | [1] 0.034 | dasatinib -0.034 | [2] 0.018 | [3] -0.022 | quisinostat -0.042 | tipifarnib 0.009 | [4] -0.004 | [5] -0.028 | [6] -0.014

EXOC1 (UniProt Q9NV70)
inactive: nilotinib -0.005 | [1] 0.013 | dasatinib -0.067 | [2] 0.013 | [3] 0.097 | quisinostat 0.024 | tipifarnib 0.005 | [4] 0.024 | [5] 0.012 | [6] -0.032

EMC7 (UniProt Q9NPA0)
UniProt Q9NPA0, sequence (Q9NPA0 whole entry, looked up): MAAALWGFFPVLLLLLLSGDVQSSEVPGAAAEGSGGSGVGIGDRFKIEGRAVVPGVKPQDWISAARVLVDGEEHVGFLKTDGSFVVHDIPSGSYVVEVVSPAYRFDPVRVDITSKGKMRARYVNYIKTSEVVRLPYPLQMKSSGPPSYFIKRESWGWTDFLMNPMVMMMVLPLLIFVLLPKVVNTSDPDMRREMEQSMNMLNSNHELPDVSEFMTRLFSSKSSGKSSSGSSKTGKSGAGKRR
inactive: nilotinib 0.047 | [1] -0.015 | dasatinib -0.022 | [2] 0.027 | [3] 0.001 | quisinostat -0.006 | tipifarnib -0.014 | [4] -0.003 | [5] 0.014 | [6] -0.073

G6PD isoform 2 (UniProt P11413)
inactive: nilotinib 0.013 | [1] -0.008 | dasatinib 0.01 | [2] -0.012 | [3] -0.01 | quisinostat -0.021 | tipifarnib 0.016 | [4] 0.012 | [5] -0.035 | [6] 0.008

EEF1AKNMT (UniProt Q8N6R0)
UniProt Q8N6R0, sequence (Q8N6R0 whole entry, looked up): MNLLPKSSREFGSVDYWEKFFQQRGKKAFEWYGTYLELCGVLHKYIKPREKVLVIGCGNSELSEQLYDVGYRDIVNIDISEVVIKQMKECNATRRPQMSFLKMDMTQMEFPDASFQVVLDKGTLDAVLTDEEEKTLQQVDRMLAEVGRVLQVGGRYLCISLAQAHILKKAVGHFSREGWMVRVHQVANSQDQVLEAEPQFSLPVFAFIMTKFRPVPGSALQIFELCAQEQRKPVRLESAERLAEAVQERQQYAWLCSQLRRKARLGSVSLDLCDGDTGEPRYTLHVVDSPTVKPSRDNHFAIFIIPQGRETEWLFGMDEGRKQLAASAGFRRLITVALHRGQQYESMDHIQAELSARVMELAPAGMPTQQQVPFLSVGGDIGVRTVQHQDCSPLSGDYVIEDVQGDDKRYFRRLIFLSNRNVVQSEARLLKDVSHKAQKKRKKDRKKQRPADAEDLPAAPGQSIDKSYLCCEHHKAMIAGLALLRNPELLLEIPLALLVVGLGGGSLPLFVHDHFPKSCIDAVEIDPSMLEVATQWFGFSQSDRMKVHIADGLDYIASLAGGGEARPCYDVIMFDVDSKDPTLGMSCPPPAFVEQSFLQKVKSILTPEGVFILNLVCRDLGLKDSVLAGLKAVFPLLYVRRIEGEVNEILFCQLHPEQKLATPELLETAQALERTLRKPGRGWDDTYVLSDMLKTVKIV
inactive: nilotinib 0.006 | [1] -0.008 | dasatinib -0.044 | [2] -0.011 | [3] 0.043 | quisinostat -0.093 | tipifarnib -0.003 | [4] 0.045 | [5] -0.013 | [6] 0.01

GART (UniProt P22102)
UniProt P22102, sequence (P22102 whole entry, looked up): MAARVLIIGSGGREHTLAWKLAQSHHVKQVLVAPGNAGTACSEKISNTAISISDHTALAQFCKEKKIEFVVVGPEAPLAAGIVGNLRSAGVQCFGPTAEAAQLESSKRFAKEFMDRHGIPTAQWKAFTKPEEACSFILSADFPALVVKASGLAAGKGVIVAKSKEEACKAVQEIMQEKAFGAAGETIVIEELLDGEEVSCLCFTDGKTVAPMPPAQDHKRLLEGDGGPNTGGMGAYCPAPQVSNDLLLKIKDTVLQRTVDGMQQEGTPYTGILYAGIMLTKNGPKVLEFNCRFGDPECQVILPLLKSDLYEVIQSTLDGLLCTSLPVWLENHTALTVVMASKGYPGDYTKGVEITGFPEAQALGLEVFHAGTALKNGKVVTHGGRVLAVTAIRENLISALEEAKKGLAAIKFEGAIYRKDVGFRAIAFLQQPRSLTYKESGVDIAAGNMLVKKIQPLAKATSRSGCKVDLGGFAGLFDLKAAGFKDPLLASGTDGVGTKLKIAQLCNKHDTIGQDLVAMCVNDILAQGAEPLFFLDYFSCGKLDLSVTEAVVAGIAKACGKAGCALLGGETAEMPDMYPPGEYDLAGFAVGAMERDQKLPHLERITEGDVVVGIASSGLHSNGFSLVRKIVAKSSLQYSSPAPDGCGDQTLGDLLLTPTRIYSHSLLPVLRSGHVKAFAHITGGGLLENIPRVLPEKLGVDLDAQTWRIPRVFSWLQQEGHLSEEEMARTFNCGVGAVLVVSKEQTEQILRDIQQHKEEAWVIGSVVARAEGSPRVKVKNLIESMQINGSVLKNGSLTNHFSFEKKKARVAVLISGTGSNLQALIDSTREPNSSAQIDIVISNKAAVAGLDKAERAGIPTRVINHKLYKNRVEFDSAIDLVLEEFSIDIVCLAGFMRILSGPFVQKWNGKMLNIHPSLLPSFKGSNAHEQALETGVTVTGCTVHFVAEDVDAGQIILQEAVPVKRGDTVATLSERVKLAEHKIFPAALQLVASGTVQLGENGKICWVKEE
inactive: nilotinib -0.006 | [1] -0.024 | dasatinib -0.022 | [2] -0.011 | [3] 0.01 | quisinostat 0.025 | tipifarnib 0.011 | [4] 0.015 | [5] 0.007 | [6] 0.006

GAPDH (UniProt P04406)
inactive: nilotinib 0.045 | [1] -0.026 | dasatinib -0.001 | [2] -0.023 | [3] 0 | quisinostat 0.114 | tipifarnib 0.042 | [4] 0 | [5] -0.019 | [6] 0.018

ENGASE (UniProt Q8NFI3)
UniProt Q8NFI3, sequence (Q8NFI3 whole entry, looked up): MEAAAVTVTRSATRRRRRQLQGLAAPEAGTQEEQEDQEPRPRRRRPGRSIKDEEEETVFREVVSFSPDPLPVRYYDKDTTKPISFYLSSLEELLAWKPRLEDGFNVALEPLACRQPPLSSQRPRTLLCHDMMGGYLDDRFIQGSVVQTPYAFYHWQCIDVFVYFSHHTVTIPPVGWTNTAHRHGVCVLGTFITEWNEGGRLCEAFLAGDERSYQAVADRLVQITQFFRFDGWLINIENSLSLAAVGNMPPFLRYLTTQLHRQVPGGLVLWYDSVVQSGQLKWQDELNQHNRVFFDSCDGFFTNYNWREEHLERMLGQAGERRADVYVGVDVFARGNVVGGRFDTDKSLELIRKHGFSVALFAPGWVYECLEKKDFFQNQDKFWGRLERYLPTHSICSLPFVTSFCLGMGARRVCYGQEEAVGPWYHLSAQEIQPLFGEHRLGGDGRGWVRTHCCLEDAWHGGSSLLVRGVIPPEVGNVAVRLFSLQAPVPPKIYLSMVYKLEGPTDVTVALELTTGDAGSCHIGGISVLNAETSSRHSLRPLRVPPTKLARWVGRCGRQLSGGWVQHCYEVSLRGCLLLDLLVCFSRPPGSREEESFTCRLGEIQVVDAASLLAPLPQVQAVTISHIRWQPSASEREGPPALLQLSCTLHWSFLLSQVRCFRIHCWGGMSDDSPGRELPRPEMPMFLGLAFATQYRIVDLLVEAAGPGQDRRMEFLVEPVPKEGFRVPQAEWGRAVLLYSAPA
inactive: nilotinib 0.02 | [1] -0.083 | dasatinib 0.029 | [2] -0.034 | [3] 0.028 | quisinostat 0.009 | tipifarnib 0.043 | [4] -0.04 | [5] 0.011 | [6] -0.025

FNTB (UniProt P49356)
inactive: nilotinib -0.005 | [1] 0.016 | dasatinib 0.018 | [2] -0.04 | [3] -0.022 | quisinostat -0.002 | [4] 0.003 | [5] -0.011 | [6] -0.027
active: tipifarnib 0.239

FMNL1 isoform 3 (UniProt O95466)
inactive: nilotinib -0.174 | [1] -0.043 | dasatinib -0.13 | [2] -0.135 | [3] 0.009 | quisinostat -0.047 | tipifarnib -0.038 | [4] -0.051 | [5] 0.012 | [6] -0.042

DUS2 (UniProt Q9NX74)
UniProt Q9NX74, sequence (Q9NX74 whole entry, looked up): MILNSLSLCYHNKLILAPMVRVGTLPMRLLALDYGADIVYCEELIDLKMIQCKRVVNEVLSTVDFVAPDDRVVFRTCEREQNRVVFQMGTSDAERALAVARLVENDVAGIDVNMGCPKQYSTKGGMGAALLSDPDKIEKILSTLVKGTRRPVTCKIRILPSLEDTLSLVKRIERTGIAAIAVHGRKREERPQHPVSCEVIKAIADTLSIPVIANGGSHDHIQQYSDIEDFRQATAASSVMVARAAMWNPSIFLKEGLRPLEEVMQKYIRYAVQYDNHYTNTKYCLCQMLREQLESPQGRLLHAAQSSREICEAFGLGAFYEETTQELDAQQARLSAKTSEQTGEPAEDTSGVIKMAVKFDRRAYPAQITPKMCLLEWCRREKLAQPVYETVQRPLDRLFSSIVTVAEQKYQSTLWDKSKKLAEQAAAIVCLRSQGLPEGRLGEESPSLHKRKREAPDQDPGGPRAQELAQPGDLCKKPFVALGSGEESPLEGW
inactive: nilotinib 0.021 | [1] -0.035 | dasatinib 0.037 | [2] 0.011 | [3] -0.024 | quisinostat 0.088 | tipifarnib -0.019 | [4] 0 | [5] 0.014 | [6] -0.045

ETHE1 (UniProt O95571)
UniProt O95571, sequence (O95571 whole entry, looked up): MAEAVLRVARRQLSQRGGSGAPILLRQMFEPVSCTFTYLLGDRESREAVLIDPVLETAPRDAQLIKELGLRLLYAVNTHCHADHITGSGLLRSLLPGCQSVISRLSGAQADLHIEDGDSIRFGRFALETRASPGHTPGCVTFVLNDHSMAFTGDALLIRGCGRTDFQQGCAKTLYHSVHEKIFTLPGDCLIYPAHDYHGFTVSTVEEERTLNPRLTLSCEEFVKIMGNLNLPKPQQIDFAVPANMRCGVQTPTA
inactive: [1] -0.124 | dasatinib -0.037 | [2] 0.095 | [3] -0.046 | quisinostat -0.015 | tipifarnib -0.181 | [4] 0.055 | [5] 0 | [6] -0.002
active: nilotinib 0.25

FBXO38 (UniProt Q6PIJ6)
inactive: nilotinib 0.157 | [1] -0.203 | dasatinib -0.03 | [2] -0.125 | [3] -0.069 | quisinostat -0.028 | tipifarnib -0.071 | [4] 0.026 | [5] -0.031 | [6] 0.012

EEF1A1, A0A087WVQ9
inactive: nilotinib 0.124 | [1] 0.012 | dasatinib 0.006 | [2] 0.044 | [3] 0.002 | quisinostat -0.025 | tipifarnib -0.001 | [4] 0.024 | [5] 0.013 | [6] 0.016
